Among the data in PubChem BioAssay (EPA / NIEHS) are outcome and AC50 values, retold here.

The source made the active and inactive calls. The calls were made as follows: active = hit-call score of the fitted dose curve at least 0.9, where 1 is the maximum; inactive = score below 0.9.

Test [1] in a line: ATG_CMV_CIS: Attagene CIS-FACTORIAL HepG2 Assay for human CMV (Internal Marker) (AID 2282928).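 Also: endpoint acts as a background internal control marker rather than a target.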 The settings on record: HepG2 CMV promoter reporter, transcription factor profiling; actives raise or lower the signal. Put shortly:
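24 h chemical treatment, HepG2 with transient multi-reporter transfection; RNA → oligo(dT) RT → PCR → 6-FAM extension → HpaI digest → CE fluorescence. Bidirectional fit, DMSO negative control.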

Test [2] in a line: ATG_M_32_CIS: Attagene CIS-FACTORIAL HepG2 Assay for M32 Transcription Factor (Internal Marker) (AID 2282949).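 Also: background control marker of the multiplexed CIS panel rather than a real target.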 The settings on record: HepG2 Attagene cis-factorial M32 reporter, mRNA; actives raise or lower the signal. In outline:
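HepG2 human liver cells transiently transfected with cis-promoter-driven multiple reporter transcription units, dosed 24 h. Reporter mRNA quantified by RT-PCR, FAM-labelled primer extension, HpaI digest and capillary electrophoresis; bidirectional fit versus DMSO baseline.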

Test [3] deals with Hepatocyte nuclear factor 6 (Homo sapiens) (UniProt Q9UBC0). As to the kind of experiment: ATG_HNF6_CIS: Attagene CIS-FACTORIAL HepG2 Assay for human Hepatocyte Nuclear Factor 6 (HNF6) (AID 2282952). To be noted: HepG2 Attagene cis-factorial HNF6 reporter transcription; actives raise or lower the signal. Put shortly: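 Endogenous factor activity read in transiently transfected HepG2 via promoter-regulated reporter transcripts. RNA harvested 24 h post-dosing, reverse-transcribed, PCR-amplified, FAM-labelled, HpaI-digested and resolved by capillary electrophoresis; fitted in both directions against DMSO.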

Test [4] in a line: ATG_RORE_CIS: Attagene CIS-FACTORIAL HepG2 Assay for human RAR-related Orphan Receptor Element (RORE) (AID 2282959). To be noted: HepG2 Attagene cis-factorial RORE reporter, mRNA; actives raise or lower the signal. In outline: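 Fluorescence intensity of reporter-specific cDNA fragments, separated by capillary electrophoresis, gives the signal. Source: HepG2 liver cells transiently transfected with cis-element reporters and exposed 24 h; DMSO-normalized bidirectional fit.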

Test [5] concerns the target Signal transducer and activator of transcription 3 (Homo sapiens) (UniProt P40763). As to the kind of experiment: ATG_STAT3_CIS: Attagene CIS-FACTORIAL HepG2 Assay for human Signal Transducer and Activator of Transcription 3 (STAT3) (AID 2282963). To be noted: HepG2, Attagene cis-factorial STAT3 reporter transcription; actives raise or lower the signal. Put shortly:
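HepG2, MRTU-transfected, 24 h dosing. RNA → RT → PCR → FAM label → HpaI → CE. Bidirectional fit vs DMSO.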

A short description of test [6]: ATG_TA_CIS: Attagene CIS-FACTORIAL HepG2 Assay for human TA Basal Promoter (AID 2282964). The settings on record: HepG2 Attagene CIS-factorial TA basal promoter reporter; actives raise or lower the signal. In outline:
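Transfected HepG2, 24 h compound exposure; RNA → RT-PCR → FAM primer extension → HpaI cut → CE fluorescence. Gain/loss-of-signal fitted against DMSO negative control. Background-control readout.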

A short description of test [7]: ATG_TCF_b_cat_CIS: Attagene CIS-FACTORIAL HepG2 Assay for human T-Cell-Factor with beta-catenin (TCF/b-cat) (AID 2282965). To be noted: HepG2 TCF/beta-catenin cis-reporter transcription, actives raise or lower the signal. In outline:
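HepG2 cells transiently transfected with multiple cis-promoter-regulated reporter transcription units, so endogenous transcription factor activity is measured. Reporter mRNA read 24 hours after dosing by RT-PCR, fluorescent labelling and capillary electrophoresis; bidirectional fitting against DMSO.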

Test [8] in a line: ATG_TAL_CIS: Attagene CIS-FACTORIAL HepG2 Assay for human TAL Basal Promoter (AID 2282966).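 Also: background control endpoint measuring basal TAL promoter reporter mRNA not a specific factor.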 To be noted: HepG2 Attagene cis-factorial TAL promoter reporter; actives raise or lower the signal. Put shortly:
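Background-control endpoint: basal TAL promoter reporter transcripts in transiently transfected HepG2, measured 24 h after dosing. Read-out by RT-PCR with fluorescent primer extension and capillary electrophoresis; gain or loss of signal fitted relative to DMSO.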

Test [9] can be described thus: ATG_TGFb_CIS: Attagene CIS-FACTORIAL HepG2 Assay for human Transforming Growth Factor (TGF) (AID 2282967). To be noted: HepG2 Attagene CIS TGFb reporter, mRNA transcription; actives raise or lower the signal. In outline:
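Readout: fluorescently labeled reporter cDNA fragments resolved by capillary electrophoresis after RT-PCR. Transfected HepG2 cells dosed for 24 h; endogenous TF activity at TGFB1-linked cis element; gain or loss fitted relative to DMSO.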

Test [10] is described as follows: ATG_VDRE_CIS: Attagene CIS-FACTORIAL HepG2 Assay for human Vitamin D Receptor Element (VDRE) (AID 2282968). The settings on record: HepG2 VDRE cis-reporter transcription, actives raise or lower the signal. Put shortly: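 Steps: transfect HepG2 with multiple reporter transcription units; dose chemicals 24 h; isolate RNA; RT-PCR; label with 6-FAM primer extension; HpaI digest; capillary electrophoresis. Curves fitted both directions against DMSO.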

Test [11] concerns the target X-box-binding protein 1 (Homo sapiens) (UniProt P17861). As to the kind of experiment: ATG_Xbp1_CIS: Attagene CIS-FACTORIAL HepG2 Assay for human X-box Binding Protein 1 (XBP1) (AID 2282972). The settings on record: HepG2 XBP1 cis-element reporter, Attagene multiplex; actives raise or lower the signal. Put shortly: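 Multiplexed cis-reporter readout in transfected HepG2 liver cells. Exposure lasted 24 hours. Activity in either direction was fitted against DMSO as negative control and baseline.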

The target in test [12] is Transcriptional activator Myb (Homo sapiens) (UniProt P10242). Nature of the test: ATG_Myb_CIS: Attagene CIS-FACTORIAL HepG2 Assay for human Myeloblastosis (Myb) Proto-Oncogene Transcription Factor (AID 2282986). The settings on record: HepG2 Attagene CIS-FACTORIAL Myb reporter transcription; actives raise or lower the signal. In outline: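 Fluorescence signals from capillary electrophoresis of RT-PCR-amplified reporter cDNA give the read-out. Cells: HepG2 transfected with multiple cis-regulated reporter units. Exposure lasts 24 hours; DMSO defines baseline for gain or loss of signal.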

Test [13] concerns the target Nuclear respiratory factor 1 (Homo sapiens) (UniProt Q16656). Nature of the test: ATG_NRF1_CIS: Attagene CIS-FACTORIAL HepG2 Assay for human Nuclear Respiratory Factor 1 (NRF1) Orphan Gene (AID 2282987). The settings on record: HepG2 NRF1 cis-element reporter, Attagene multiplex; actives raise or lower the signal. In outline: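 Transcriptional reporter readout, one component of a 52-endpoint multiplexed HepG2 panel. Exposure 24 h; mRNA detected via RT-PCR and fluorescent capillary electrophoresis; fitting in both directions against DMSO.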

In test [14] the target is Myc proto-oncogene protein (Homo sapiens) (UniProt P01106). Nature of the test: ATG_Myc_CIS: Attagene CIS-FACTORIAL HepG2 Assay for human Myelocytomatosis (Myc) Proto-Oncogene Transcription Factor (AID 2282990). The settings on record: HepG2, Attagene cis-reporter transcription factor activity; actives raise or lower the signal. In outline: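 HepG2 cells transiently transfected with multiple cis-promoter-driven reporter transcription units, so endogenous TF activity is read. After 24 h compound exposure, reporter mRNA was quantified by RT-PCR, 6-FAM labelling, HpaI digestion and capillary electrophoresis; bidirectional fit versus DMSO.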

Test [15] can be described thus: ATG_NF_kB_CIS: Attagene CIS-FACTORIAL HepG2 Assay for human Nuclear Factor Kappa B (NF-kB) (AID 2282991). To be noted: HepG2 Attagene cis-factorial NF-kB reporter mRNA; actives raise or lower the signal. Put shortly: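 HepG2, transient multi-reporter transfection, cis promoter elements (endogenous TFs). 24 h exposure. Total RNA → RT → PCR → 6-FAM label → HpaI → CE. Gain/loss vs DMSO.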

The nature of test [16]: ATG_NRF2_ARE_CIS: Attagene CIS-FACTORIAL HepG2 Assay for human Nuclear Factor Erythroid 2 Related Factor 2 (NFR2) response to Antioxidant Response Elements (ARE) (AID 2282992).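 As to AC50: reporter mRNA level measured by RT-PCR and capillary electrophoresis fluorescence.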 To be noted: HepG2 Attagene ARE/NRF2 reporter, transcription factor activity; actives raise or lower the signal. Put shortly: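 Endogenous transcription factor activity in human liver HepG2 cells is tracked via a cis-element-driven reporter within a multiplexed set. mRNA induction is read by RT-PCR and capillary electrophoresis after 24 h, with DMSO as baseline.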

Test [17] in a line: ATG_Oct_MLP_CIS: Attagene CIS-FACTORIAL HepG2 Assay for human Octamer-Binding Transcription Factor (Oct) (AID 2282993). To be noted: HepG2 Attagene cis-factorial Oct reporter, mRNA; actives raise or lower the signal. In outline: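 Read-out: reporter mRNA via RT-PCR plus capillary electrophoresis of 6-FAM-labelled fragments. Transiently transfected HepG2, 24 h exposure, endogenous TF activity on cis elements. Gain or loss of signal fitted relative to DMSO.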

For test [18], the target named is Cellular tumor antigen p53 (Homo sapiens) (UniProt P04637). As to the kind of experiment: ATG_p53_CIS: Attagene CIS-FACTORIAL HepG2 Assay for human p53 Transcription Factor (AID 2282994). The settings on record: HepG2 p53 cis-element reporter, Attagene mRNA; actives raise or lower the signal. Put shortly:
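Steps: transfect HepG2 with multiplexed cis reporter constructs; dose chemicals 24 h; extract RNA, reverse-transcribe, PCR-amplify reporter sequences; FAM-label, HpaI-digest, resolve fragments by CE. Activity fitted both directions relative to DMSO.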

Test [19] can be described thus: ATG_ISRE_CIS: Attagene CIS-FACTORIAL HepG2 Assay for human Interferon Regulatory Factor 1 (IRF1) binding to an Interferon-Stimulated Response Element (ISRE) (AID 2282948). The settings on record: HepG2 ISRE cis-reporter (Attagene), mRNA transcription readout; actives raise or lower the signal. Put shortly: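 Multiplexed mRNA reporter readout in human liver HepG2 cells: cis-element-driven reporters transfected, compound added for 24 h, transcripts amplified, fluorescently labelled and sized by capillary electrophoresis; curve fitting bidirectional against DMSO.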

In test [20] the target is Heat shock factor protein 1 (Homo sapiens) (UniProt Q00613). As to the kind of experiment: ATG_HSE_CIS: Attagene CIS-FACTORIAL HepG2 Assay for human Heat Shock Transcription Factor 1 (HSE) (AID 2282953). The settings on record: HepG2 HSE cis-reporter, Attagene RNA transcription; actives raise or lower the signal. In outline: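 Read-out: fluorescence of reporter-specific RT-PCR fragments separated by capillary electrophoresis. HepG2 carrying transfected cis-element reporter units; 24 h dosing; activity fitted in both directions relative to DMSO baseline.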
Heat shock factor protein 1 (Homo sapiens), sequence (Q00613 whole entry, looked up, the tested form may be a part): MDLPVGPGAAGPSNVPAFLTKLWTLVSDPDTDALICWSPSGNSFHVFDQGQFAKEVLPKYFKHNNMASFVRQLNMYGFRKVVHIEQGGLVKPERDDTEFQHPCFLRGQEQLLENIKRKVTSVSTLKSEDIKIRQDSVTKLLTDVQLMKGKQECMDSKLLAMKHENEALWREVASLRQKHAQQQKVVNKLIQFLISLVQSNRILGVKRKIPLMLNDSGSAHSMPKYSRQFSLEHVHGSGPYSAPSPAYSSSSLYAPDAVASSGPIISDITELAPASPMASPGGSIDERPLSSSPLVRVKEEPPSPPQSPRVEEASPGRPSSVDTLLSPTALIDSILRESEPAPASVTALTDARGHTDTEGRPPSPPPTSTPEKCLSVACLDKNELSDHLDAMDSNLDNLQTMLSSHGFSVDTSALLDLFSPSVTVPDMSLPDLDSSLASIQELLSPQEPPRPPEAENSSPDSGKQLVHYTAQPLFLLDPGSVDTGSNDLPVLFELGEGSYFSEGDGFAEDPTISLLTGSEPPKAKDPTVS

Nuclear respiratory factor 1 (Homo sapiens), sequence (Q16656 whole entry, looked up): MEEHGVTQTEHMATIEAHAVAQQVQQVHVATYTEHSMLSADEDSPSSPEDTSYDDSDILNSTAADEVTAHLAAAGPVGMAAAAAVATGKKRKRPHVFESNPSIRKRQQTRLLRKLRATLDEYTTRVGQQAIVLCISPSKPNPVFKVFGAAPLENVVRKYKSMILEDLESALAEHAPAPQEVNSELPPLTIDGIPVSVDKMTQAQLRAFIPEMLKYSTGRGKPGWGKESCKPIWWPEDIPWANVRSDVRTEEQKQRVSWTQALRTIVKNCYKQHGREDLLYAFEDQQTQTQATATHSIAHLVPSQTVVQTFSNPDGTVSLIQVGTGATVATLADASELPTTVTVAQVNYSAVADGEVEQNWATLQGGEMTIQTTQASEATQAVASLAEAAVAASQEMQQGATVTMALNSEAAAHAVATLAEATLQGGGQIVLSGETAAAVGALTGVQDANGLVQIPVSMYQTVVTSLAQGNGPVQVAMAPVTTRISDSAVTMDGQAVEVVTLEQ
Myc proto-oncogene protein (Homo sapiens), sequence (P01106 whole entry, looked up): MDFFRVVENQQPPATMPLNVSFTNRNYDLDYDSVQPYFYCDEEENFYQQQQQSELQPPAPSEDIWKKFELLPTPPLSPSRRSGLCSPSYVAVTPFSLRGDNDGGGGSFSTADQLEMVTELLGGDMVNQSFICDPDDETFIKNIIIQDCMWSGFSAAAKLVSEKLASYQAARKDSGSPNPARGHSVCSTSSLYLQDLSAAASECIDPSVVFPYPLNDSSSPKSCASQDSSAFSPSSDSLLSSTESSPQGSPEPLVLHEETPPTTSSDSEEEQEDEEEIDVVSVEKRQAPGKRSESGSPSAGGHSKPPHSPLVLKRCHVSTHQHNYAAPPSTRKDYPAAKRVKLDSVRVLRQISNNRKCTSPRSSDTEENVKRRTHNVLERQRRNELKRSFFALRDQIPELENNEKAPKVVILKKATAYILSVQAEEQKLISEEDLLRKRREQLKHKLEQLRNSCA
X-box-binding protein 1 (Homo sapiens), sequence (P17861 whole entry, looked up): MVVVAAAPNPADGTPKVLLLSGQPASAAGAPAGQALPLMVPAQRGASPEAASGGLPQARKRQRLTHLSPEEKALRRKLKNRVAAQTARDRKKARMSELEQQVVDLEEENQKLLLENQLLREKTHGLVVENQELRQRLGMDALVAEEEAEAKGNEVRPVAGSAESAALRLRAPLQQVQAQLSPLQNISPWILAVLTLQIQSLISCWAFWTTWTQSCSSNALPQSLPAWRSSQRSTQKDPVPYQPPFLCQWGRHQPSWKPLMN
Transcriptional activator Myb (Homo sapiens), sequence (P10242 whole entry, looked up): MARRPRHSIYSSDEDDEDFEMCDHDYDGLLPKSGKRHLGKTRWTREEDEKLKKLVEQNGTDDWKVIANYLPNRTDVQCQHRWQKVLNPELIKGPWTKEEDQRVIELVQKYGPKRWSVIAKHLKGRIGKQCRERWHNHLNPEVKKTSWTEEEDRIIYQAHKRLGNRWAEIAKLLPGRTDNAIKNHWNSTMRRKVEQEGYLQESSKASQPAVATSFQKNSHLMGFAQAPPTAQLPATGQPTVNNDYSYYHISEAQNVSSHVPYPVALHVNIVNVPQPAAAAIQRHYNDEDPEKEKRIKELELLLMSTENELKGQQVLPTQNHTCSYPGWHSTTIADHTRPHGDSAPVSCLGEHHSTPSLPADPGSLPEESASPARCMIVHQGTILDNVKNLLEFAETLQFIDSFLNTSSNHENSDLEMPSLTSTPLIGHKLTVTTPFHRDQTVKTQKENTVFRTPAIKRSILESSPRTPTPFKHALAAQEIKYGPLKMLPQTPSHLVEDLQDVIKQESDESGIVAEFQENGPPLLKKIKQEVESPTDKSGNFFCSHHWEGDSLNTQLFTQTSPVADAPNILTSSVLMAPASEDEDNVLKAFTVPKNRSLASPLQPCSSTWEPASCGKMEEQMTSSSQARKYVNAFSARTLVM
Cellular tumor antigen p53 (Homo sapiens), sequence (P04637 whole entry, looked up, the tested form may be a part): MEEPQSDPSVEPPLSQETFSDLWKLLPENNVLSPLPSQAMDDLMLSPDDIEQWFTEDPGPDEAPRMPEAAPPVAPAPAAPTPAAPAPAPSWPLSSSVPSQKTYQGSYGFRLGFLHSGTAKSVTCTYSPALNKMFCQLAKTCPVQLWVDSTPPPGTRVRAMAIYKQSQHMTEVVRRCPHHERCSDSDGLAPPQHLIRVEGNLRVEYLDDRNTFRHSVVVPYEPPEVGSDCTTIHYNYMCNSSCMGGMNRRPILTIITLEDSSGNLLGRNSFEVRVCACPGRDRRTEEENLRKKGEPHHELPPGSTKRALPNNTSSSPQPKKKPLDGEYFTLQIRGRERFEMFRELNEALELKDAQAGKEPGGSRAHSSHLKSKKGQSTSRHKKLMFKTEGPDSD
Signal transducer and activator of transcription 3 (Homo sapiens), sequence (P40763 whole entry, looked up): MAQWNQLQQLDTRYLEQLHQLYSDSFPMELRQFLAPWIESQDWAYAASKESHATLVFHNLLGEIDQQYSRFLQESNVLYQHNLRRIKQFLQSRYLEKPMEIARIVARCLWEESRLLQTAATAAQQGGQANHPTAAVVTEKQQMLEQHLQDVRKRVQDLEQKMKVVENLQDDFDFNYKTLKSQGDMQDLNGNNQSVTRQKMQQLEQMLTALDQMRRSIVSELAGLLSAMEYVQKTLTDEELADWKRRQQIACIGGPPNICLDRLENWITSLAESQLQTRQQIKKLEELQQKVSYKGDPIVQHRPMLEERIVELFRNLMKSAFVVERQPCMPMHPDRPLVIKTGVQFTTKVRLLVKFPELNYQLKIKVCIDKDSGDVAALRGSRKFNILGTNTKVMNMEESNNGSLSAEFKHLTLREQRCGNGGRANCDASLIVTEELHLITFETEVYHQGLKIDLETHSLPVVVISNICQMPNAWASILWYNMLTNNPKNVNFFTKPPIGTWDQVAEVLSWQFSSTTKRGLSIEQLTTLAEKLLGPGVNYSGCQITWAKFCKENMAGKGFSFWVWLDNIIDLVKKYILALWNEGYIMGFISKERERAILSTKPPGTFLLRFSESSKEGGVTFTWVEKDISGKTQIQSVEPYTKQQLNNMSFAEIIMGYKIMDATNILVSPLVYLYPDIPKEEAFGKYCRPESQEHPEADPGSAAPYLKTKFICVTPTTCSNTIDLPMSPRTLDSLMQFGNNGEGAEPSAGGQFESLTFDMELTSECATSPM
Hepatocyte nuclear factor 6 (Homo sapiens), sequence (Q9UBC0 whole entry, looked up): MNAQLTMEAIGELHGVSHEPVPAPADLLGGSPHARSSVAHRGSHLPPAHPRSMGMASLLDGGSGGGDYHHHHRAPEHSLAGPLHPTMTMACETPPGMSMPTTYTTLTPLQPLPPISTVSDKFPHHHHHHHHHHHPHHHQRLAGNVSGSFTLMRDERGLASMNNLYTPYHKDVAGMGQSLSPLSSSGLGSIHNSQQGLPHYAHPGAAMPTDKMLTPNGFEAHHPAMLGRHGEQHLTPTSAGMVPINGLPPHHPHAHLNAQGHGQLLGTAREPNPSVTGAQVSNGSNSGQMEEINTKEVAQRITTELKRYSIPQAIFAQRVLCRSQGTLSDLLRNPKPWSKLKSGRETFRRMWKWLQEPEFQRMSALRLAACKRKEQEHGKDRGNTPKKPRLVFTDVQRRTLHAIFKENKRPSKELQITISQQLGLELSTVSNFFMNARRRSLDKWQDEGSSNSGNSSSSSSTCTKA

Take `O=CNC(N1CCN(C(NC=O)C(Cl)(Cl)Cl)CC1)C(Cl)(Cl)Cl` (stereo not drawn): the compound was called inactive in [1], in test [2], in test [3], in test [4], in test [5] and in test [6]. Also, the result in [7], in test [8], in test [9], in test [11], in [12] and in [13] was inactive. Moreover, the outcome in test [14], in test [15], in test [16] and in [17] was inactive. In addition, the AC50 – broadly, the concentration at which the activity in the assay is half-maximal – in [10] was 15.3 µM (active); in [18] it was 148 µM (active).
For the compound `CN(C)N`, the compound was classed as inactive in [1], in test [19], in test [2], in test [3], in [20] and in [4]. Further, the outcome in [5], in test [7], in test [8], in test [9], in [10] and in test [11] was inactive. For the same compound, the compound was called inactive in test [12], in test [13], in [14], in test [16], in test [17] and in test [18].
Regarding `CC(C)(C)C(O)C(Oc1ccc(-c2ccccc2)cc1)n1cncn1` (stereo not drawn), the half-maximal activity concentration (AC50) in [1] is 33.4 µM (active); in test [19], 51.8 µM (active); in test [20] it was 59.6 µM (active); in test [7], 51.8 µM (active); in test [9], 0.672 µM (active); in [10], 9 µM (active). Besides, the half-maximal activity concentration (AC50) in test [16] is 41.6 µM (active); in test [18], 44 µM (active). Moreover, the compound was called inactive in [2], in test [3], in [4], in test [5], in test [8] and in test [11]. For the same compound, the compound was called inactive in [12], in test [13], in test [14], in [15] and in test [17].
Regarding `Nc1ccc(-c2ccc(N)c(N)c2)cc1N`, the compound was called inactive in [1], in test [2], in test [3], in test [20], in test [4] and in test [5]. Also, the compound was classed as inactive in test [6], in [7], in test [8], in [9], in test [10] and in [11]. The compound was classed as inactive in [12], in test [13], in test [14], in test [15] and in test [17]. Moreover, the half-maximal activity concentration (AC50) in test [16] was 14 µM (active).
